# This is part of a sample that, as a whole, favours compounds with a hit. Of some 79,000 tested, about 15% had one in any assay. Unmarked numbers belong to inactive results. Cut-off read from the data, not from the text of the source: active = growth inhibition above about 70%; inactive = the rest.
# Assay: NCI Yeast Anticancer Drug Screen. Data for the rad50 strain (AID 155);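 note: 0% = growth of vehicle-only cultures of the same strain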
# Conditions: S. cerevisiae rad50 strain growth inhibition; at 50.0 µM; stronger effect = higher value
# Outline: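 Vehicle-treated cultures provide the reference for the growth inhibition reported for compound-exposed, repair-deficient yeast.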
row,SMILES,growth inhibition [%]
1,Cc1c(Cl)cccc1N=C=S,-9.85
2,NNC(=O)CCCCl,-10.5
3,O=C(O)CC1=CCCCC1,23.4
4,CCOc1ccccc1NC(=O)CCl,16.4
5,CN(C)c1ccc(O)c2c1CC1CC3C(N(C)C)C(=O)C(C(N)=O)=C(O)C3(O)C(=O)C1=C2O (configuration not stated),60.8
6,CCOC(=O)CNC,3.55
7,CN(C)CCOC(=O)Nc1ccc(Cc2ccc(NC(=O)OCCN(C)C)cc2)cc1,-2.1
8,NC(CCl)=NCC12CC3CC(CC(C3)C1)C2,52
9,CC(C)(C)NCCC(O)c1cc(C(F)(F)F)nc2c(C(F)(F)F)cccc12 (configuration not stated),-4.3
10,OCc1cccnc1,-6.3
11,C/C(O)=C(/C=N/C(=S)Nc1ccccc1)C(=O)Nc1ccccc1C,25.9
12,CN1CCCN(C(c2ccccc2)c2ccc(Br)cc2)CC1 (configuration not stated),40
13,CC(=O)NC(O)C(Cl)Cl (configuration not stated),-14.7
14,CCCCCC#CC(=O)O,-3.05
15,COc1ccc(C(=O)C(=O)c2ccccc2)cc1,26.6
16,OCCc1ccc(Cl)cc1,10.8
17,NNc1ncnc2nc[nH]c12,-20.4
18,CCC(=O)C1C(=O)c2ccccc2C1=O,20.9
19,O=C(O)CCCCCNC(=O)OCc1ccccc1,17.7

row,SMILES,growth inhibition [%]
1,C=C(OC(C)=O)c1ccccc1,6.45
2,Clc1ncnc2nc[nH]c12,-1.9
3,C=CCN1CCCC1=O,7.85
4,CCCCCCCCCCCCCCCCCCSC(=N)N,45.9
5,NC(=S)N/N=C/c1ccc(OC(=O)COc2ccccc2)cn1,-2.8
6,Cn1c(=O)c2[nH]c(CCCCC(=O)O)nc2n(C)c1=O,-7.8
7,COC1=C(OC)C(=O)C(SC/C=C(\C)CCCC(C)CCCC(C)CCCC(C)C)=CC1=O (configuration not stated),-31.8
8,C/C(=N\O)c1ccccn1,-7.6
9,O=C(O)Cc1cccc2ccccc12,19.2
10,CC(=O)NC(CCC(=O)c1ccccc1)C(=O)O (configuration not stated),18.1
11,C[n+]1c(/C=C\C=C\N2CCCCC2)sc2ccccc21,28.7
12,Nc1nc(N)nc(N2CCCCC2)n1,-23.3
13,CCCC1OC(c2ccco2)OCC1CC (configuration not stated),30.8
14,COC(=O)C1(CC(C)=O)NC(=S)NC(=O)C1C#N (configuration not stated),-21.4
15,CC(c1ccccc1)N(C)C (configuration not stated),12.7
16,CCOC(OCC)C(=O)c1ccccc1,-0.5
17,Cc1cc(CC(=O)NCCO)n(CCO)c(=O)c1,-7.85
18,CCOC(=O)/C(O)=C(\C=N\C(=S)Nc1ccc(Cl)c(Cl)c1)C(=O)OCC,43.6

# — PubChem BioAssay (NCI)
